TLR4 MyD88 comp – TLR4-MyD88 interaction inhibition in cells. 200,000 compounds, 0.18% hits. AID 861. HeLa CL3-4 TLR4/MyD88 BLA complementation, FRET ratio. inhibition, % at 8.4 µM. O00206+Q99836; in the data active = inhibition above about 25%;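 also: 0% = vehicle and 100% = reference inhibitor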
TLR9-MyD88 block – inhibitors of human TLR9-MyD88 binding; inhibition, % at 4.98 µM; CHO BLA complementation TLR9-MyD88, CCF4 FRET ratio; 340,000 compounds, 0.21% hits; Q9NR96+Q99836;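 active = inhibition above the mean over all tested compounds plus 3 SD, cut at about 21% in these data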;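 also: 0% = DMSO only wells and 100% = clavulanate BLA inhibitor control wells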
NTR1 agonist – NTR1 (human) agonism. P30989. NTR1-U2OS beta-arrestin-GFP spot imaging, agonist mode. activation, % at 20 µM. 330,000 compounds, 0.17% hits;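 active = activation at or above 40% of the spot to cytoplasm intensity ratio, with at least 20 cells analyzed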;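 also: 0% = DMSO without peptide and 100% = 100 nM NTR1 peptide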
A1 inh – inhibitors of the anti-apoptotic protein A1, read as caspase activation. MEF A1-2A-BIM cells, Caspase-Glo 3/7 luminescence, 3 h; percent of clofoctol response, vehicle zero. caspase activation, % (test concentration not listed). 330,000 compounds, 0.066% hits;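 active = over half of replicate activation scores above 10%, or exactly half above 10 with the replicate mean above 10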
B2AR ag – human beta-2 adrenergic receptor agonism by FAP; Am2.2-beta2AR cells, FAP receptor internalization, flow cytometry; response, % (concentration not given with the values); 340,000 compounds, 0.43% hits;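 active = response above a set limit, near 3 SD of response in nonfluorescent compounds, cut at about 42% in these data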
Target sequence (P07550 whole entry, looked up): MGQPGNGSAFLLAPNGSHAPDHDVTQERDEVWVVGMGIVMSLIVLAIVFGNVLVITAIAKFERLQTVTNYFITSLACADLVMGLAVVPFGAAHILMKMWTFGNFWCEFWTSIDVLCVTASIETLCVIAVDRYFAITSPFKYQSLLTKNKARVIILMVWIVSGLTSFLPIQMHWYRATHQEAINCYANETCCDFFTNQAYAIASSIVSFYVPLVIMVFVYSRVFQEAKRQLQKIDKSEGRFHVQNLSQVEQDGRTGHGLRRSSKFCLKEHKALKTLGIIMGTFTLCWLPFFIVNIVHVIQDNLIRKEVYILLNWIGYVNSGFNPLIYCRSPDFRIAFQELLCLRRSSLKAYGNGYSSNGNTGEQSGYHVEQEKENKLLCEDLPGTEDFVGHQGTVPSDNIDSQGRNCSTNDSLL
NOD2-RIPK2 inh – inhibitors of human NOD2-RIPK2 interaction; CHO BLA complementation NOD2-RIPK2, CCF4 ratio; inhibition, % at 4.98 µM; 360,000 compounds, 0.38% hits; in the data active = inhibition above about 21%;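 also: 0% = vehicle only and 100% = reference blocker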
* = called active by the depositor; ? = inconclusive; / = not tested or not shown. Only some compounds are listed: those with a hit (about 0.97% of all), similar ones and a draw of the others.

SMILES	TLR4 MyD88 comp	TLR9-MyD88 block	NTR1 agonist	A1 inh	B2AR ag	NOD2-RIPK2 inh
COc1ccc(OC)c(-c2csc(NC(=O)COC(=O)c3ccc(NC(=O)CC#N)cc3)n2)c1	/	1.1	0.3	1.2	42.4*	6.1
COc1cc(OC)c2c(-c3cccc(-c4ccc(CO)cc4)c3)cc(=O)oc2c1	/	4.9	6.6	/	37.6	23.2*
O=C(NCc1ccco1)c1ccc(Br)c(S(=O)(=O)N2CCCCC2)c1	-4.7	2.0	0.4	1.3	7.1	-11.2
COc1ccc(C(=O)Nc2ccc(C(=O)Nc3cccnc3)cc2)cc1	/	1.7	0.8	0.9	53.6*	-5.0
Cc1noc(C)c1COc1ccc(C(=O)OC(C)C(=O)Nc2ccc(N3CCOCC3)cc2)cc1 (stereo not given)	-21.4	-9.0	-2.2	5.8*	-6.5	-1.8
CN(C)CCCn1c2c3ccccc3ccc2c2oc(=O)c3ccccc3c21	/	1.0	/	/	42.9*	16.6
COC(=O)c1ccc2c(=O)n(Cc3ccc4c(c3)OCO4)c(=S)[nH]c2c1	/	-10.9	10.7	6.3*	-2.8	3.8
COc1cccc2sc(N(CCCN(C)C)C(=O)c3ccc(S(=O)(=O)N4CCc5ccccc5C4)cc3)nc12	/	3.0	3.5	-0.9	55.8*	12.7
COc1cc(/C=C2\COC/C(=C\c3cc(OC)c(OC)c(OC)c3)C2=O)cc(OC)c1OC	/	11.6	/	/	43.0*	9.8
Cc1ccc(C(=O)/C=C/c2c[nH]c3ccccc23)cc1	24.8	15.9	12.5	-1.3	8.8	25.2*
CC(=O)C1=NN(c2ccccc2)C(c2cccs2)N1c1ccc(N(C)C)cc1 (stereo not given)	-10.0	-2.9	4.1	-0.1	3.5	-3.6
O=C(N/N=C/c1ccc(O)c(O)c1)c1ccc(-n2cnnn2)cc1	/	8.3	3.0	0.1	-7.1	-1.5
COC(=O)C1=C(C)NC(=S)NC1c1ccc(-c2cccc(Cl)c2)o1 (stereo not given)	2.1	-8.6	3.7	-0.5	50.6*	4.2
CCN(CC)c1ccc(NC2=C(Cl)C(=O)c3ccccc3C2=O)cc1	-5.4	1.4	/	?	74.3*	2.0
CC(C)(C)c1ccc(C(O)CCCN2CCC(C(O)(c3ccccc3)c3ccccc3)CC2)cc1 (stereo not given)	2.1	8.4	24.6	1.1	64.2*	10.4
CC(C)C[C@H](NC(=O)c1[nH]cnc1C(=O)Nc1ccccc1F)C(=O)OC(C)(C)C	/	-3.9	/	/	/	-5.7
Cc1cc(NC(=O)COC(=O)C2CC(=O)N(c3cccc(C)c3C)C2)no1 (stereo not given)	/	-11.9	0.3	-0.1	1.3	1.6
Cc1ccc(NS(=O)(=O)c2c(C)[nH]c(C)c2C(=O)N2CCCCC2)c(Cl)c1	/	-5.2	-0.1	0.0	2.0	-6.1
CNC[C@H](CC1CCCCC1)NC[C@H](Cc1ccccc1)NCCC12CC3CC(CC(C3)C1)C2	/	-7.0	5.0	-0.4	51.6*	14.5
CN(C)/C=C1\NC(=S)N(c2ccccc2)C1=O	-0.4	-0.9	0.1	0.1	-0.7	0.4
O=C(O)c1ccccc1C(=O)Nc1ccccc1	12.8	-3.9	-0.8	-0.2	2.6	1.1
Cc1ccc(C(=O)OCC(=O)Nc2ccccc2C(F)(F)F)cc1S(=O)(=O)N1CCOCC1	19.0	10.9	-3.1	-0.1	5.3	-0.1
CCOc1ccc(NC(=O)CN(C)C(=O)c2ccccc2Cc2ccccc2)cc1OCC	/	-0.6	-1.3	0.1	15.6	-10.2
Cc1cccc(NS(=O)(=O)c2ccc(C(=O)NCC(c3ccccc3)N(C)C)cc2)c1C (stereo not given)	/	4.1	2.2	2.1	2.9	5.1
COc1ccc2nc(SCC(=O)Nc3nonc3C)[nH]c2c1	-1.4	0.0	1.2	-0.1	-1.4	-12.1
SMILES	TLR4 MyD88 comp	TLR9-MyD88 block	NTR1 agonist	A1 inh	B2AR ag	NOD2-RIPK2 inh
CCOc1cc(/C=C\[N+](=O)[O-])ccc1OCC(=O)N1CCOCC1	11.8	-1.4	20.5	0.6	67.3*	12.0
CC1(NC(=S)Nc2ccccc2)CCS(=O)(=O)C1 (stereo not given)	/	/	-0.5	0.0	-0.6	-2.3
O=C(COc1ccccc1)N=C1SC2CS(=O)(=O)CC2N1c1cccc(F)c1 (stereo not given)	/	-51.8	-1.3	-0.4	47.9*	-22.5
COC(=O)c1cc(C)nc2c1C(=O)C(=O)C=C2N1CCOCC1	/	2.2	1.1	-3.1	60.9*	-8.5
COc1ccc(/C=C\C(=O)O[C@@H]2C(O)C(O[C@@H]3OC(C)[C@H](O[C@@H]4OCC(O[C@H]5O[C@H](CO)[C@@H](O)C(O)C5O)C(O)C4O)C(O)C3O)[C@H](OC(=O)[C@]34CCC(C)(C)C[C@@H]3C3=CCC5[C@@]6(C)CC(O)C(O[C@@H]7OC(CO)C(O)[C@H](O)[C@H]7O)[C@@](C)(C(=O)O)C6CC[C@@]5(C)[C@]3(CO)CC4)O[C@H]2C)cc1 (stereo not given in full)	/	23.9*	12.1	1.4	-2.5	13.1
COc1cc2c(-c3ccccc3)c(C)oc2cc1/C=N/NC(N)=S	/	0.0	2.6	6.7*	-4.6	-16.8
CCCCCNC(=O)C(c1ccc(-c2ccccc2)cc1)n1c(=O)c(-c2ccccc2)nc2ccccc21 (stereo not given)	/	/	/	/	/	5.7
Nc1c(C(=O)c2ccc(Cl)cc2)sc2c1c(=O)[nH]c(=O)n2-c1ccccc1	0.2	8.1	22.3	-1.3	-3.0	-11.2
CN(C)CCCn1c(=S)[nH]c2ccccc2c1=O	10.8	-1.1	3.4	-0.3	-15.5	-4.0
O=C(CN1CCC(NC(=O)Cc2ccccc2)CC1)Nc1cccc2ccccc12	-7.9	-6.5	0.5	0.2	-2.6	-2.0
CCN(C(=O)CCN1C(=O)c2ccccc2S1(=O)=O)c1ccccc1	/	-0.5	-0.4	5.7*	-0.5	-34.1
CCOc1cc(C=O)c(Br)cc1OC1CCCC1	-17.9	-5.8	1.6	-0.9	44.5*	-8.1
CC(=O)c1ccc(NC(=O)c2cccc(N3C(=O)c4ccccc4C3=O)c2)cc1	/	5.3	-0.8	-0.4	81.2*	0.4
NC(N)=N/N=C/c1ccc(OCc2ccc(Cl)cc2)cc1	1.9	3.7	19.6	-0.1	57.9*	-1.4
Cc1[nH]c2ccccc2c1/C=N/NC(=O)c1cccc([N+](=O)[O-])c1	-8.0	/	0.9	0.2	-0.5	-4.9
Cc1ccc(C(=O)c2no[n+]([O-])c2C(=O)c2ccc(C)cc2)cc1	-14.5	-7.1	8.1	1.7	42.4*	-2.1
CCOC(=O)C(=O)Nc1cccc(C(=O)OCC)c1	8.2	-11.2	0.1	0.0	63.7*	3.2
CCOC(=O)c1c(-c2ccc(C)o2)csc1NC(=O)CSc1nncs1	-4.4	-11.1	7.3	-0.1	9.1	22.4*
